Drawing on ChEMBL document CHEMBL3988442, “University of Dundee, Small-Polar-MMV Screening Library” (2021), this text covers Percent Effect for ten compounds.

For some assays here: Entries with a potency or affinity are not part of this list.

Design in all cases: scale not given: direction of the effect not stated beside the values
For test [1], the target named is Protein translocase subunit SecA (Escherichia coli (strain K12)) (UniProt P10408). Put plainly: Assay to Identify E. coli SecA ATPase Inhibitors. The class given is functional. The conditions noted are these: 30 µM.
The target of test [2] is T1, Ubiquitin-activating enzyme e1, putative (Leishmania donovani (strain BPK282A1)) (UniProt E9BSI1).
T1 sequence (whole entry): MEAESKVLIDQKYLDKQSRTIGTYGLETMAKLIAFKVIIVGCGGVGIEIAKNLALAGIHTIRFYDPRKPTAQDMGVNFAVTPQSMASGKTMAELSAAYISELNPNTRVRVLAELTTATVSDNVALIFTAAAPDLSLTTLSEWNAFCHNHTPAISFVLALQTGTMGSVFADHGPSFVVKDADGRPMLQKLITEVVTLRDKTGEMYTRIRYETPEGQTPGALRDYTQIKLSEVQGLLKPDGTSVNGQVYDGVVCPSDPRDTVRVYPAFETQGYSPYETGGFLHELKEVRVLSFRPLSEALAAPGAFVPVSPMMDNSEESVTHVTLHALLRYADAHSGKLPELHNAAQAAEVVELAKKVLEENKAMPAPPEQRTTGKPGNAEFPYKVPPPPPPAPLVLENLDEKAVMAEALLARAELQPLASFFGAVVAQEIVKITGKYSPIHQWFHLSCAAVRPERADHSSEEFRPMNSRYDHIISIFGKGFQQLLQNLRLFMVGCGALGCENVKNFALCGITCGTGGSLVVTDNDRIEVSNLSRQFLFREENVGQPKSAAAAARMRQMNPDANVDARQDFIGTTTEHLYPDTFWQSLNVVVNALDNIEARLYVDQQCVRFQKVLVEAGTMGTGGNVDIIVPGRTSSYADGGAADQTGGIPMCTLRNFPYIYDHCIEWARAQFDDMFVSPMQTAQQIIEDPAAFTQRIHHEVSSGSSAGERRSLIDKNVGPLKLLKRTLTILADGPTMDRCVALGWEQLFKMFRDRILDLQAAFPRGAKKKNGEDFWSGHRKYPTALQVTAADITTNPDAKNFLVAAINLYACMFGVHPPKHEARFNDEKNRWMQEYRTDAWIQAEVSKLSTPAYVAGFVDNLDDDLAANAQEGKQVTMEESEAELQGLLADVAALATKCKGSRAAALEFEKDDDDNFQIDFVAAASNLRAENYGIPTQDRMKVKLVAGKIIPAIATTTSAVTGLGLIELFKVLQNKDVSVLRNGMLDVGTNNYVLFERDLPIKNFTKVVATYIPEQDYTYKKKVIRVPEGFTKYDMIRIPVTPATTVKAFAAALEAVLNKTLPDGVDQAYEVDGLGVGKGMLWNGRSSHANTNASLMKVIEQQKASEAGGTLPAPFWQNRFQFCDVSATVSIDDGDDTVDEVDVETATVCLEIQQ
Briefly: Leishmania donovani Ubiquitin Activating Enzyme (LdE1). The conditions noted are these: 30 µM. The test is classed as functional.

Test [3] addresses AMP-activated protein kinase, AMPK (Homo sapiens) (UniProt P54646+O43741+P54619+Q9UGJ0+Q9Y478+Q13131+Q9UGI9). Briefly: AMP-dependent Kinase enzyme assay. An in vitro enzyme assay that detects ADP turnover that is directly proportional to AMPK activity. This uses naive AMPK that is activated during the assay with MK-8722. The test is classed as functional. The conditions noted are these: 30 µM.

Test [4] concerns the target Sialic acid-binding Ig-like lectin 9 (Homo sapiens) (UniProt Q9Y336). Briefly: Hs-Siglec9 ALPHAscreen SOP 20170721. Conditions: 10 µM. On the technique in general: Alpha assays give light when donor and acceptor beads are brought close together.
A further test has as its system Trypanosoma cruzi. Put plainly: Trypanosoma cruzi phosphomannomutase and mannose-1-phosphate guanylyltransferase assay. The class given is functional. Conditions: 10 µM.
In test [5] the target is T2, Arginase-2, mitochondrial (Homo sapiens) (UniProt P78540).
T2 sequence (whole entry): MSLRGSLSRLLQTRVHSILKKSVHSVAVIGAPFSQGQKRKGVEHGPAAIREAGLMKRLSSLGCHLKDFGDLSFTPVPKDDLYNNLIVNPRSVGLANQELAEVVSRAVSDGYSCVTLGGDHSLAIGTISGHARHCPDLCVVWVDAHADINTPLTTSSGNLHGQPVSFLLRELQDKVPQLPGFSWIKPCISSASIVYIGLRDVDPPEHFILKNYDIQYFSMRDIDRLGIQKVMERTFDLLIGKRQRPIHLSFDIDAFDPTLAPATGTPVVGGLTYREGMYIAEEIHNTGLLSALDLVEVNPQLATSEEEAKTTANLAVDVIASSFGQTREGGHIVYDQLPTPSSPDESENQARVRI
Briefly: in vitro enzyme assay to detect the production of urea directly proportional to the activity of Arginase II. Further: in the data most compounds retested in dose-response had high values. The test is classed as functional. Conditions: 33.3 µM.

Test [6] has as its target T3, Proteasome subunit beta (Trypanosoma cruzi) (UniProt O96673).
T3 sequence (whole entry): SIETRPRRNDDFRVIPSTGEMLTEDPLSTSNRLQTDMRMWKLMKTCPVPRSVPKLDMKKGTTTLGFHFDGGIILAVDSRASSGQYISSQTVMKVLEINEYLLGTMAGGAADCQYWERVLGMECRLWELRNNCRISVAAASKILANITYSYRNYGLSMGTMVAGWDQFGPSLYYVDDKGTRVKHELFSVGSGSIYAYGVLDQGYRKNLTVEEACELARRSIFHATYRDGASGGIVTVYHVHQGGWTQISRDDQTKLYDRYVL
Put plainly: Trypanosoma cruzi proteasome chymotrypsin-like activity (TcProtChymo) assay. Further: in the data most compounds retested in dose-response had high values. The test is classed as functional. Conditions: 9.37 µM.

The species named for a further test is Homo sapiens. Briefly: To identify inhibition of the IFN signalling (Jak-Stat) pathway via expression of an eGFP reporter gene under the control of an IFN-stimulated response element (ISRE) containing MxA promoter. The class given is functional. The conditions noted are these: 30 µM. (In general: In a reporter assay the amount or activity of a reporter protein is the signal.)

In test [7] the target is T4, Tyrosyl-tRNA synthetase, putative (Trypanosoma cruzi (strain CL Brener)) (UniProt Q4DSP6).
T4 sequence (whole entry): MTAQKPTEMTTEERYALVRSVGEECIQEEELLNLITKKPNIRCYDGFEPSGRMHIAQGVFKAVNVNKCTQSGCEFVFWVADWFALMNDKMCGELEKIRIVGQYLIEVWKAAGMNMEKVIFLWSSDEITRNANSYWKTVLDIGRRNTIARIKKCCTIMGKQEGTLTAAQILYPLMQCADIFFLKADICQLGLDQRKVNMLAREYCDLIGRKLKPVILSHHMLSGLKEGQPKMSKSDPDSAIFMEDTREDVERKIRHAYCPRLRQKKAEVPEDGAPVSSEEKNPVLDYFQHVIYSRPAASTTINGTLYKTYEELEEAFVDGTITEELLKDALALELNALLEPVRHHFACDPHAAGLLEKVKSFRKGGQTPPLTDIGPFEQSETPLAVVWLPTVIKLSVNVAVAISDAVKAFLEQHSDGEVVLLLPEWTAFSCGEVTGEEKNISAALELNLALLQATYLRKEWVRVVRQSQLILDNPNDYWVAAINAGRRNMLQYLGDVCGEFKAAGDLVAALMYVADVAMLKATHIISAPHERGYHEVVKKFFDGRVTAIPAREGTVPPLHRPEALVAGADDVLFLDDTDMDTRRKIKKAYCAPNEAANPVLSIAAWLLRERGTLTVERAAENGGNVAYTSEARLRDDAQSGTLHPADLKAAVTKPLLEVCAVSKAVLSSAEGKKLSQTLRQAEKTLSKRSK
Put plainly: Trypanosoma cruzi tyrosyl tRNA synthetase (TcYRS) _High Tyrosine SOP. Further: in the data most compounds retested in dose-response had high values. The class given is functional. Conditions: 30 µM.

Test [8] deals with T4, Tyrosyl-tRNA synthetase, putative (Trypanosoma cruzi (strain CL Brener)). Briefly: Trypanosoma cruzi tyrosyl tRNA synthetase (TcYRS) SOP. The class given is functional. Conditions: 30 µM.
The target of test [9] is Chromo domain-containing protein 1 (Saccharomyces cerevisiae (strain ATCC 204508 / S288c) (Baker's yeast)) (UniProt P32657). Briefly: ScCHD-1 Enzyme Inhibition Assay. Further: in the data most compounds retested in dose-response had high values. The test is classed as functional. Conditions: 30 µM.
Sequence of Chromo domain-containing protein 1 (Saccharomyces cerevisiae (strain ATCC 204508 / S288c) (Baker's yeast)) (P32657 whole entry, the tested form may be a part): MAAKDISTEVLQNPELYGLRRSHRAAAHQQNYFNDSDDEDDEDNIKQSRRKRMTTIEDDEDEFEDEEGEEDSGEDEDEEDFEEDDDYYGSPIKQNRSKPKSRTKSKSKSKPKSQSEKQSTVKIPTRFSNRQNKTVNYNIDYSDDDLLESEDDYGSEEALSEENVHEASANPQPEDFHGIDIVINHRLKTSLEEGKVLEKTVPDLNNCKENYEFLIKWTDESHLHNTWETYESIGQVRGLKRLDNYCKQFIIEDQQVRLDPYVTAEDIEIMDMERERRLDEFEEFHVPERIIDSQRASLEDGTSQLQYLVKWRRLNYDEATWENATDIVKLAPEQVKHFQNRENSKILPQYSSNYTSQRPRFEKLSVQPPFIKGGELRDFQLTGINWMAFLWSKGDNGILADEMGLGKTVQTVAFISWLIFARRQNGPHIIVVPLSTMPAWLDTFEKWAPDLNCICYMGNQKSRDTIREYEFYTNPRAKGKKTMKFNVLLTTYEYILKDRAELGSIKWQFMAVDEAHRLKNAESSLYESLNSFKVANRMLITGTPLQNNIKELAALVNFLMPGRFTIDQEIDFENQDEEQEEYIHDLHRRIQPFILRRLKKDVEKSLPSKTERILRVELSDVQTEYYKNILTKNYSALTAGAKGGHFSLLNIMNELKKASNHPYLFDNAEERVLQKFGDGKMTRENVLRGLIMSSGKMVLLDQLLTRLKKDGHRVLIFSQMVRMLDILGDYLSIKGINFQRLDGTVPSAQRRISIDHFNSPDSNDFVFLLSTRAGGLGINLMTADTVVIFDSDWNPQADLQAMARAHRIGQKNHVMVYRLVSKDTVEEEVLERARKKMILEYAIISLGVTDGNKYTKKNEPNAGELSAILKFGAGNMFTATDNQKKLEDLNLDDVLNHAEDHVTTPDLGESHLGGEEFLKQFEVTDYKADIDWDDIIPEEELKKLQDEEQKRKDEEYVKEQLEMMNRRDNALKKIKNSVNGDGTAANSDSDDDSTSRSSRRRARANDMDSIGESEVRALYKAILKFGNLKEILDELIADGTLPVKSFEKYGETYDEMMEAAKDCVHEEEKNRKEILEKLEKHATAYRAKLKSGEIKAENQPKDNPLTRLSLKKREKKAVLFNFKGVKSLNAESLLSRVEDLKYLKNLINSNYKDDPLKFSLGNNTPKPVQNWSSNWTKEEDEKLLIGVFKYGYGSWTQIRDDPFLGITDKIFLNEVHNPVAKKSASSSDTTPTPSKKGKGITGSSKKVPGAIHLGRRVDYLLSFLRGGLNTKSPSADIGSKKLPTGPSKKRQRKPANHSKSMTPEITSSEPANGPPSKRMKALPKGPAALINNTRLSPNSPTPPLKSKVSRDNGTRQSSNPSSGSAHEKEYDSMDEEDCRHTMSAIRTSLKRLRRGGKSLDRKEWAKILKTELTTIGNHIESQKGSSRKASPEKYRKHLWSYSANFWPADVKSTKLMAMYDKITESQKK

Sequence of Sialic acid-binding Ig-like lectin 9 (Homo sapiens) (Q9Y336 whole entry): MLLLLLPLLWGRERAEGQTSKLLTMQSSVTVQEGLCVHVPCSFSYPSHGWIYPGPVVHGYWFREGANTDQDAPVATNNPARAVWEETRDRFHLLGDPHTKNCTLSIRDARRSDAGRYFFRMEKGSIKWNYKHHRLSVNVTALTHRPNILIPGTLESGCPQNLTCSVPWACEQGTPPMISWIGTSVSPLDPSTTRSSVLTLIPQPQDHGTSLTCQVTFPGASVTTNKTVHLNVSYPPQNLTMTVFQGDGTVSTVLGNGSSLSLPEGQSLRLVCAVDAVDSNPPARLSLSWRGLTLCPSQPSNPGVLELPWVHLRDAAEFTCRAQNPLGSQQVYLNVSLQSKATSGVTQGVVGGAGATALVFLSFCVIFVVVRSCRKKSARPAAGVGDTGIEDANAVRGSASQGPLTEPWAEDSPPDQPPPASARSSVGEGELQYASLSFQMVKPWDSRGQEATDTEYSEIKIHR
Sequence of Protein translocase subunit SecA (Escherichia coli (strain K12)) (P10408 whole entry): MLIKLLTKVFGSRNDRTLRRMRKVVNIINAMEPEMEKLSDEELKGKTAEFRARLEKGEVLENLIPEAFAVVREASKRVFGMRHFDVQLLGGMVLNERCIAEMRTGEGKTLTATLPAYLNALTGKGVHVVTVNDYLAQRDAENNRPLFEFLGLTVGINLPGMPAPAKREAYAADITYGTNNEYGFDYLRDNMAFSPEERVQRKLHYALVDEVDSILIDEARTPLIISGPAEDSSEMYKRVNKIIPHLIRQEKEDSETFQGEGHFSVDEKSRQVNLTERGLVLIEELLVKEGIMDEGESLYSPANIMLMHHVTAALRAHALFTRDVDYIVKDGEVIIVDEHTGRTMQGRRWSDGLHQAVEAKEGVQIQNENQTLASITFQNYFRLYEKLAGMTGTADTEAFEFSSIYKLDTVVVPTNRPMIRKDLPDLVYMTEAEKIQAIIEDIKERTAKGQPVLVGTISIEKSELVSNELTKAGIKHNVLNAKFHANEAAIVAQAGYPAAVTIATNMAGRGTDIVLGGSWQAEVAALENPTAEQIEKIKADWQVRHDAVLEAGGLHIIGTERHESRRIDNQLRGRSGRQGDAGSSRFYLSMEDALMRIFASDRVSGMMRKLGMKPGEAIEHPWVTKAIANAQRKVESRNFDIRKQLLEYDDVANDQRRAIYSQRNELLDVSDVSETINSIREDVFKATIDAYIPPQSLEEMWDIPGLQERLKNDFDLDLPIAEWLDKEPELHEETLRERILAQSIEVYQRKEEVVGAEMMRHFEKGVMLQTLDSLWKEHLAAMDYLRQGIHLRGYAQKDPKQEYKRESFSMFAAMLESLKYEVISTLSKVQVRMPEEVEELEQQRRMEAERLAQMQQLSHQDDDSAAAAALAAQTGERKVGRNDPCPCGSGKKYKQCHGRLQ

Take `CCSc1cc(C(=O)NCCC(=O)Nc2ccccn2)ccn1`: the Percent Effect is -5.48% in test [1]; 2.74% in [2]; -2.02% in test [3]; 1.7% in test [4]; 6.27% in the test on Trypanosoma cruzi; 0.909% in [5]. Besides, the Percent Effect in test [6] is 8.16%; in the test filed under Homo sapiens, 15.8%; in test [7] it was 5.38%; in test [8], 17.5%; in test [9], -3.9%.

`CC(=O)N1[C@H](Cn2cncn2)C[C@@H]2CN(S(C)(=O)=O)CC[C@@H]21`: the Percent Effect in [1] is -4.17%; in test [2], 10.4%; in [3], 1.39%; in [4], 9.47%; in the test on Trypanosoma cruzi, 9.54%; in [5], -74.5%. In addition, the Percent Effect in test [6] is 14.5%; in the test filed under Homo sapiens it was -25.9%; in [7], 4.3%; in test [8], 16.1%; in test [9] it was -4.74%.

Turning to `Cc1cnn(C2CCCN(C(=O)c3cccc(Cn4ccnc4)c3)C2)c1` (stereo not given), the Percent Effect in test [1] was -1.7%; in [2], 13.9%; in test [3], -5.85%; in test [4] it was -7.26%; with Trypanosoma cruzi, 2.36%; in [5], -4.09%. Also, the Percent Effect in test [6] was 17.3%; in the test listed under Homo sapiens, 25.8%; in test [7], 1.04%; in test [8], 10.1%; in test [9], -30.4%.

As to `CS(=O)(=O)NCCCN1CCCCC1c1cc2ccccc2[nH]1` (stereo not given), the Percent Effect in [1] is -6.23%; in test [2], 15.2%; in [3], -13%; in [4], 11.7%; in the test with Trypanosoma cruzi, 8.03%; in [5], -7.22%. For the same compound, the Percent Effect in test [6] is 5.65%; in the test filed under Homo sapiens, -8.5%; in [7], 1.48%; in [8], 16.5%; in test [9], -7.23%.

Take `O=C(Nc1cn[nH]c1)c1ccc(O)nc1`: the Percent Effect in [1] is -0.619%; in [2], 13.2%; in test [3] it was 4.46%; in [4], 12.7%; in the test with Trypanosoma cruzi, 2.82%; in test [5], -0.766%. For the same compound, the Percent Effect in test [6] was 5.68%; in the test listed under Homo sapiens, 1.45%; in test [7], 8.33%; in test [8], 21.9%; in test [9], -8.54%.

As to `Cc1cccc(C(=O)N2C[C@@H]3OCCN(c4ncccn4)[C@@H]3C2)n1`, the Percent Effect in [1] was -4.13%; in test [2] it was 5.33%; in [3], -3.52%; in test [4], 4.37%; in the test with Trypanosoma cruzi, -2.7%; in test [5] it was -8.78%. Also, the Percent Effect in test [6] is 7.35%; in the test listed under Homo sapiens, -6.79%; in test [7], 5.21%; in test [8] it was 0%; in test [9] it was 0.315%.

As for `Cc1nc(C)n(CC2CN(c3ncnc4[nH]ccc34)CCO2)n1` (stereo not given), the Percent Effect is -2.48% in test [1]; 11.4% in [2]; 24% in test [3]; -0.101% in [4]; -3.38% in the test on Trypanosoma cruzi; -2.37% in test [5]. Besides, the Percent Effect in test [6] is 6%; in the test filed under Homo sapiens, 28.6%; in test [7] it was 2.08%; in [8], 12.7%; in [9], -20.9%.

`Cn1cnnc1C1CCCN(C(=O)Cc2ccc3c(c2)OCCO3)C1` (stereo not given): the Percent Effect in [1] was -1.87%; in [2], 13%; in [3], -0.424%; in test [4], -2.52%; with Trypanosoma cruzi, 3.82%; in test [5] it was -1.05%. In addition, the Percent Effect in test [6] is 13.7%; in the test filed under Homo sapiens it was 13.2%; in test [7], 7.62%; in test [8], 18.8%; in test [9], -15.4%.

With `Cc1nc(CN2CCOC(CNc3cccnn3)C2)cs1` (stereo not given), the Percent Effect in test [1] is 0.542%; in test [2], -8.11%; in [3], -13.4%; in test [4], 10.4%; with Trypanosoma cruzi, 3.87%; in test [5] it was -2.81%. For the same compound, the Percent Effect is 20.2% in [6]; 3.75% in the test listed under Homo sapiens; 14.3% in test [7]; 6.17% in test [8]; -6.92% in test [9].

Regarding `O=C(CCc1ccc(Br)cc1F)NS(=O)(=O)c1ccc2c(c1)OCCO2`, the Percent Effect in [1] is -4.85%; in test [2], -6.33%; in [3], 13.3%; in [4] it was 0.4%; in the test on Trypanosoma cruzi it was -2.15%; in [5], 1.07%. Further, the Percent Effect in test [6] was 4.97%; in the test listed under Homo sapiens it was 18.6%; in test [7], -18.8%; in [8], -17.7%; in test [9], -2.67%.
